Results as given in PubChem BioAssay AID686979 (National Center for Advancing Translational Sciences (NCATS), 2013).
Where “and” joins values, the source holds several entries; their conditions need not be identical. Equal values may be shown once. Hit rate of the full screen: of about 420,000 compounds, about 50,000 (12%) were called active. Another 26% or so got no clear call; they are omitted. Calls come from the whole dose curve; as a rule, active = well fitted inhibition curve with a large enough effect; inconclusive = small, poorly fitted or top-dose-only effect; inactive = flat fitted curve, though single readings scatter. The list comes from a sample in which actives are over-represented; it also holds similar structures and randomly drawn compounds. A call without a number means that no potency is given here.

test: qHTS for Inhibitors of human tyrosyl-DNA phosphodiesterase 1 (TDP1): qHTS in cells in presence of CPT; conditions: chicken DT40 Tdp1-/-;hTDP1 cells + 20 nM CPT, ATP luminescence, 48 h; series mostly up to 46.2 µM; note: nearly all actives have a fitted effect of over 55% in size
Text: Human tyrosyl-DNA phosphodiesterase 1 (TDP1) is a novel repair gene, and we propose to use it as a new target for anticancer drug development. TDP1 is not an essential protein, but under treatment with topoisomerase I poison (camptothecin: CPT), TDP1 works as a critical factor for cell survival. To directly identify novel TDP1 inhibitors active in a cellular environment, we have knocked-out the Tdp1 gene in chicken DT40 cells (Tdp1-/-) and generated a complemented counterpart cells that contains a stable transfection of the human TDP1 gene (Tdp1-/-;hTDP1 cells). For the primary screen, Tdp1-/-;hTDP1 cells will be exposed to small molecules in the presence or absence of CPT, and their growth kinetics will be evaluated after 48 hours by measuring ATP activity. […] The hit compounds will then be evaluated in the presence or absence of CPT using Tdp1-/- cells. […] In tertiary assays, biochemical gel-based assays will be used to assess whether the hit compounds specifically target TDP1. To this end, we have screened this cell line against the MLSMR in two primary screens. In one screen we add CPT and in the other we screen in the absence of CPT; this AID represents the screen where CPT was present. NIH Chemical Genomics Center [NCGC] NIH Molecular Libraries Probe Centers Network [MLPCN] MLPCN Grant: MH095538 Assay Submitter (PI): Yves Pommier, NCI
DT40-hTDP1 cells with 20 nM Camptothecin (add 20 microL of 1 mM CPT stock in 1 L of cell culture medium) were dispensed at 400 cells/5microL/well in tissue culture treated 1536-well white wall/solid bottom assay plates (Greiner Bio-One North America, NC, U.S.A.) using a Multidrop Combi 8 channel dispenser (Thermo Fisher, Waltham, MA, USA). 23 nL compounds and controls were transferred using the pin tool (Kalypsys, San Diego, CA, USA) to the assay plates. The assay plates were then incubated at 37 masculineC for a minimum 48 hr. Three microL of Cell Titer Glo solution was added to the plates and incubated at RT in dark for 30 min. Luminescence was read using ViewLux (Perkin Elmer) with 1 sec exposure slow speed, high gain and 2x binning.
Potency is the fitted concentration of half-maximal effect.

Structure (SMILES)	Potency	activity change, negative = growth inhibition
CC1CCCC(C)N1C(=O)COC(=O)c1ccccc1C(=O)c1ccccc1 (stereo not drawn)	inactive	–
Nc1nnc(SCn2nnc3ccccc3c2=O)s1	inactive	–
O=c1c2cccnc2n(Cc2cccc(F)c2)c(=O)n1Cc1ccccc1Cl	14.6 µM (active)	–
SCc1nc2ccc(Cl)cc2[nH]1	5.62 µM (active)	–
CCOC(=O)c1ccc(NC(=O)CCS(=O)(=O)c2ccc3c(c2)oc(=O)n3C)cc1	inactive	–
CC(=NNC(N)=O)C1CC2CCC1CC2 (stereo not drawn)	inactive	–
Cc1ccccc1-c1ccc2c(c1)O[C@@H](CN(C)Cc1ccc(C(=O)O)cc1)[C@@H](C)CN([C@H](C)CO)S2(=O)=O	inactive	–
O=C(Nc1cccc(F)c1)NC1CCCCCCC1	18.4 µM (active)	–
COc1cc2c(cc1OC)C(c1ccc(C)o1)CC(=O)N2 (stereo not drawn)	inactive	–
CCOc1ccc2oc(C(=O)N(CC)CC(=O)Nc3ccc(NC(C)=O)cc3)c(C)c2c1	inactive	–
COc1ccc(NC(=O)c2nc(-n3nc(C)cc3C)ccc2Cl)cc1Cl	inactive	–
Cc1[nH]c2ccccc2c1C(=O)C(=O)N(C)c1ccccc1	inactive	–
Cc1ccccc1N1CC(C(=O)Nc2ccc3c(c2)OCO3)CC1=O (stereo not drawn)	inactive	–
COc1cc2c(cc1OC)C(=O)NCC(C)(C)O2	inactive	–
CC(CNC(=O)c1ccc(Br)o1)NC(=O)c1ccc(Br)o1 (stereo not drawn)	8.2 µM (active)	–
O=C(Cc1cccs1)NCc1cccc(C(F)(F)F)c1	inactive	–
CNCC(O)CN1CCN(c2ccccc2OC)CC1 (stereo not drawn)	inactive	–
CCOC(=O)N1CCN(C(=O)CSc2nc(=O)n3cccc(C)c3n2)CC1	inactive	–
C[C@@H]1CC2=C(C(=O)OC(C)(C)O2)[C@@H](C2CC2)O1	inactive	–
CCCCc1ccc(S(=O)(=O)NC(=O)C2(C)CCN2C(=O)c2ccccc2)cc1 (stereo not drawn)	inactive	–
CCC(=O)Nc1nnc(S(=O)(=O)N2CCCc3ccccc32)s1	inactive	–
COc1cccc(CNS(=O)(=O)c2csc(C(N)=O)c2)c1	inactive	–
CCn1c(=S)[nH]c2cc(S(=O)(=O)N3CCOCC3)ccc21	inactive	–
COc1ccccc1-c1nnc(-c2ccc(F)cc2)o1	inactive	–
CCC1OC(c2ccc([N+](=O)[O-])cc2)=Nc2ccccc21 (stereo not drawn)	inactive	–
CS(=O)(=O)N1CCC2(CC1)CN(Cc1ccccc1)C2	inactive	–

Structure (SMILES)	Potency	activity change, negative = growth inhibition
O=c1[nH]oc(O)c1-c1ncc(C(F)(F)F)cc1Cl	inactive	–
CCCCc1ccc(NS(=O)(=O)c2cccc(C(=O)N3CCCN(C)CC3)c2)cc1	23.1 µM (active)	–
CCS(=O)(=O)NCCc1ccc(OC)c(OC)c1	inactive	–
COc1ccc(CN2C3CCCC2CC(NC(=O)c2cccc(F)c2)C3)cc1 (stereo not drawn)	inactive	–
CCC(=O)Nc1ccc(C(=O)N2CCN(C(=O)c3ccco3)CC2)cc1	inactive	–
O=C(Cn1[nH]c(=O)c2ccccc2c1=O)Nc1cccc(-c2nnc3n2CCCCC3)c1	inactive	–
CCOC(=O)c1cn[nH]c1NC(=S)Nc1ccccc1	inactive	–
CCc1nc2ccccc2c(C(=O)NCc2ccc(OC)cc2)c1C	inactive	–
CCCC(C)C(=O)Nc1ccc(NC(C)=O)cc1 (stereo not drawn)	inactive	–
O=C(CSc1ccc(-c2ccc(-n3cccn3)cc2)nn1)Nc1ccc([N+](=O)[O-])cc1	inactive	–
Nc1nc(Sc2ncccc2[N+](=O)[O-])n[nH]1	inactive	–
CCc1ccc(S(=O)(=O)c2nnn3c2nc(NCc2ccccc2OC)c2cc(Cl)ccc23)cc1	inactive	–
COCC(=O)Nc1c(C(=O)N2CCCC2)oc2ccccc12	inactive	–
CCCCC1N2CC3([N+](=O)[O-])CN1CC([N+](=O)[O-])(C2)C3(C)C (stereo not drawn)	inactive	–
COc1ccc(CCC(=O)c2ccc(OC)cc2)cc1	inactive	–
COCCn1c(=O)c(-c2ccccc2)nc2cnc(N3CCOCC3)nc21	inactive	–
Cc1ccc(Cl)cc1NC(=O)C1CCN(S(C)(=O)=O)CC1	6.51 µM (active)	–
COc1ccc2[nH]cc(CCNc3ncnc4ccc(-c5ccc(C(=O)N(C)C)cc5)cc34)c2c1	20.6 µM (active)	–
CCCCn1c(N)c(N2CCOCC2)c(=O)n(CC(=O)NCCc2ccccc2)c1=O	inactive	–
CCOC(=O)c1ccc(CS(=O)c2ccc(Cl)cc2)o1 (stereo not drawn)	inactive	–
Cc1cccc(NC(=O)C2CCN(C(=O)NC3CCCCC3)CC2)c1	inactive	–
CCOC(=O)c1[nH]c(C)c(C(=O)OCC(=O)N2c3ccccc3CC2C)c1C (stereo not drawn)	inactive	–
O=[N+]([O-])c1cc(Br)c(O)c(/C=N/Nc2nc3ccccc3s2)c1	8.2 µM (active)	–
O=C(CSc1ccsc1[N+](=O)[O-])N1CCCCC1	inactive	–
Cc1ccc(C)c(NC(CC(=O)c2ccccc2)C(=O)OCC(=O)c2cccs2)c1 (stereo not drawn)	18.4 µM (active)	–
Cn1c(=O)cc(OCC(=O)N2CCN(c3ccccc3F)CC2)c2ccccc21	inactive	–

Structure (SMILES)	Potency	activity change, negative = growth inhibition
CC(C)N(C(=O)Cn1cc(S(=O)(=O)CC(=O)N2CCOCC2)c2ccccc21)C(C)C	inactive	–
O=C(CCc1cn(Cc2ccc(F)cc2)c2ccccc12)NC1CCCCC1	inactive	–
COC(=O)c1sc(NC(=O)COC(=O)C2CCC2)c(C(=O)OC)c1C	inactive	–
CC(=O)c1ccc(NC(=O)C(C)OC(=O)c2ccc(NS(=O)(=O)c3ccc4[nH]c(=O)[nH]c4c3)cc2)cc1 (stereo not drawn)	inactive	–
O=C(COC(=O)c1cc(S(=O)(=O)N2CCCCC2)ccc1Cl)NCc1ccco1	inactive	–
c1ccc(-c2c[nH]c(-c3ccccc3)c2)cc1	inactive	–
O=C(CN1C(=O)C2C3C=CC(C3)C2C1=O)NCC1COc2ccccc2O1 (stereo not drawn)	inactive	–
Cc1ccc(-c2ccnc(-n3ncc(C(=O)N(C)Cc4cccc5ncccc45)c3C3CC3)n2)o1	–	10% [at 9.04 µM] (inactive)
COc1ccccc1CNC(=O)COn1nnc2ccc(S(=O)(=O)N3CCOCC3)cc21	inactive	–
Cc1ccc(C)c(S(=O)(=O)c2nnn3c2nc(N2CCOCC2)c2sccc23)c1	23.1 µM (active)	–
O=C1OC(Oc2ccc(Br)cc2)(c2ccccc2)c2ccccc21 (stereo not drawn)	inactive	–
CCOC(=O)[C@]12CCCC=C1N(CCC1=CCCCC1)C(=O)[C@H](CC(=O)NCCCOC)C2	14.6 µM (active)	–
N#Cc1c(NC(=O)C2CC(Cl)=CCC2C(=O)O)sc2c1CCCCC2 (stereo not drawn)	inactive	–
CC(C)CCOc1ccc(C(=O)C[N+]2(C)CCOCC2)cc1	20.6 µM (active)	–
Cc1ccc2c(c1)N(CCCC(=O)NCc1cccnc1)C(=O)CO2	inactive	–
CCOc1ccccc1NC(=O)Cc1cccs1	inactive	–
Cc1ccccc1CCNC(=O)C1CCC(=O)N(Cc2ccc(Cl)cc2)C1 (stereo not drawn)	inactive	–
CC(C)OC(=O)c1c(NC(=O)c2ccco2)sc2c1CCCC2	inactive	–
COc1ccc(CCNC(=O)c2cnc3sc(N4CCCCCC4)nn3c2=O)cc1OC	11.6 µM (active)	–
O=C(c1ccc(Br)cc1)N(Cc1cccs1)c1ccc(F)cc1	inactive	–
O=C(O)/C=C/c1cn(-c2ccccc2)nc1-c1cccs1	inactive	–
CCCS(=O)(=O)NC(=O)C1(C)CCCN(C(=O)c2ccnc(Cl)c2)C1 (stereo not drawn)	inactive	–
CSc1nnc(C2CCCN(CC(=O)Nc3ccccc3N3CCOCC3)C2)n1C(C)C (stereo not drawn)	inactive	–
Cn1c(C(=O)O)ccc1S(=O)(=O)N(Cc1ccccc1)Cc1ccccc1	inactive	–
CCC(C)Cn1c(O)cc2nn(-c3nc4ccccc4s3)c(=O)c-2c1C (stereo not drawn)	14.6 µM (active)	–
COc1ccc(N2CCN(c3cc(C)nc4nncn34)CC2)cc1	13 µM (active)	–

Structure (SMILES)	Potency	activity change, negative = growth inhibition
COc1ccc(C2/C(=C(/O)c3ccc(OC(C)C)cc3)C(=O)C(=O)N2CCCN2CCOCC2)cc1 (stereo not drawn)	inactive	–
CC(=O)Nc1cc2ccc(OC(C)=O)cc2oc1=O	inactive	–
COC(=O)C[C@H]1C[C@@H]2c3cc(N(C)C)ccc3O[C@@H]2[C@H](CO)O1	inactive	–
c1ccc(CN2CCC(N=C3NN=C(c4ccc5c(c4)OCCO5)CS3)CC2)cc1	inactive	–
CCOC(=O)CC1C(=O)NCCN1c1nc2c(C)cccn2c(=O)c1/C=C1\SC(=S)N(C(C)CC)C1=O (stereo not drawn)	16.4 µM (active)	–
CCCN(CCC)c1c([N+](=O)[O-])c(=O)oc2ccccc12	inactive	–
COc1cc(OC)c2c(-c3cccc(-c4cccc(N)c4)c3)cc(=O)oc2c1	4.61 µM (active)	–
c1coc(CNc2ncnc3ccccc23)c1	7.08 µM (active) and 10.3 µM (active)	–
CCOC(=O)c1cnc(SCC(=O)Nc2ccccc2C(=O)OC)nc1N	16.4 µM (active)	–
CCCCCN(C(=O)CCC(=O)OCC(=O)NC1CCC(C)CC1)c1c(N)n(CCCC)c(=O)[nH]c1=O (stereo not drawn)	inactive	–
CC(C)[C@H](NC(=O)N1CC(=O)Nc2ccccc21)C(=O)N[C@@H](Cc1c[nH]c2ccccc12)C(=O)O	inactive	–
O=C(NCc1ccco1)C1CCCN(S(=O)(=O)c2cccc3nonc23)C1 (stereo not drawn)	inactive	–
COc1cccc(-n2c(=O)c3c(C)c(C(=O)N(C)C)sc3n(Cc3cccc(C)c3)c2=O)c1	inactive	–
CCn1nnnc1SCC(=O)Nc1ccc(N(C)C)cc1	inactive	–
Cc1cc(S(=O)(=O)NC2CCCC2)ccc1-n1cnnn1	inactive	–
O=C(C1=C[C@H](c2coc3ccccc3c2=O)C[C@H](OCc2ccc(CO)cc2)O1)N1CCOCC1	inactive	–
COc1ccccc1C(=O)NC(=S)Nc1ccc(N2CCOCC2)cc1	inactive	–
O=c1c(NCc2cccs2)nccn1-c1ccccc1	inactive	–
O=C(O)CN1c2cccc3cccc(c23)S1(=O)=O	inactive	–
O=C(CN1CCC(O)(c2ccccc2)CC1)Nc1ccc2c(c1)OCCO2	inactive	–
COc1ccc(CCNC(=O)COC(=O)Cc2ccccc2F)cc1	inactive	–
CCOC(=O)C1CCN(c2ccc(C(=O)O)cc2[N+](=O)[O-])CC1	inactive	–
COC(=O)/C=C\C(=O)Nc1cccc([N+](=O)[O-])c1	1.03 µM (active)	–
COc1ccc2oc(C)c(NC(C)=O)c2c1	inactive	–
COc1cc(OC)c(C(=O)NNC(=O)c2ccc(NS(=O)(=O)c3cccs3)cc2)cc1OC	inactive	–
